Residues, ends and D or L forms follow the SMILES beside them.
Legend:
Settings in all cases: Compound concentration 20.0 uM
[1] = biological target: Tyrosine-protein kinase ABL1 (Homo sapiens) (UniProt P00519)
[2] = biological target: Bromodomain-containing protein 4 (Homo sapiens) (UniProt O60885)
[3] = biological target: Cyclin-dependent kinase 2 (Homo sapiens) (UniProt P24941)
[4] = biological target: Casein kinase I isoform delta (Homo sapiens) (UniProt P48730)
[5] = biological target: Glycogen synthase kinase-3 beta (Homo sapiens) (UniProt P49841)
[6] = biological target: Mitogen-activated protein kinase 1 (Homo sapiens) (UniProt P28482)
[7] = biological target: T1, Aurora kinase A (Homo sapiens) (UniProt O14965)
T1 sequence (whole entry): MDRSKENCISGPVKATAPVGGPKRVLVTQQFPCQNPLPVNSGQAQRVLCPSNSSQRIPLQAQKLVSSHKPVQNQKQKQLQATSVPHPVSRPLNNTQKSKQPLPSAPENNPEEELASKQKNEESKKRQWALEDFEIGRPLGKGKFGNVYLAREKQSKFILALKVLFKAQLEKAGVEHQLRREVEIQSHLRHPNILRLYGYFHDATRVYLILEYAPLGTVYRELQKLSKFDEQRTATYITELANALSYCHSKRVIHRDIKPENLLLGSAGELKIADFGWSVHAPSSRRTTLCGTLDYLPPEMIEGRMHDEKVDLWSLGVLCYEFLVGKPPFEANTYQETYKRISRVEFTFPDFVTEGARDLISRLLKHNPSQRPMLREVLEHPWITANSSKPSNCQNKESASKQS

[8] = biological target: T2, Transcription intermediary factor 1-alpha (Homo sapiens) (UniProt O15164)
T2 sequence (whole entry): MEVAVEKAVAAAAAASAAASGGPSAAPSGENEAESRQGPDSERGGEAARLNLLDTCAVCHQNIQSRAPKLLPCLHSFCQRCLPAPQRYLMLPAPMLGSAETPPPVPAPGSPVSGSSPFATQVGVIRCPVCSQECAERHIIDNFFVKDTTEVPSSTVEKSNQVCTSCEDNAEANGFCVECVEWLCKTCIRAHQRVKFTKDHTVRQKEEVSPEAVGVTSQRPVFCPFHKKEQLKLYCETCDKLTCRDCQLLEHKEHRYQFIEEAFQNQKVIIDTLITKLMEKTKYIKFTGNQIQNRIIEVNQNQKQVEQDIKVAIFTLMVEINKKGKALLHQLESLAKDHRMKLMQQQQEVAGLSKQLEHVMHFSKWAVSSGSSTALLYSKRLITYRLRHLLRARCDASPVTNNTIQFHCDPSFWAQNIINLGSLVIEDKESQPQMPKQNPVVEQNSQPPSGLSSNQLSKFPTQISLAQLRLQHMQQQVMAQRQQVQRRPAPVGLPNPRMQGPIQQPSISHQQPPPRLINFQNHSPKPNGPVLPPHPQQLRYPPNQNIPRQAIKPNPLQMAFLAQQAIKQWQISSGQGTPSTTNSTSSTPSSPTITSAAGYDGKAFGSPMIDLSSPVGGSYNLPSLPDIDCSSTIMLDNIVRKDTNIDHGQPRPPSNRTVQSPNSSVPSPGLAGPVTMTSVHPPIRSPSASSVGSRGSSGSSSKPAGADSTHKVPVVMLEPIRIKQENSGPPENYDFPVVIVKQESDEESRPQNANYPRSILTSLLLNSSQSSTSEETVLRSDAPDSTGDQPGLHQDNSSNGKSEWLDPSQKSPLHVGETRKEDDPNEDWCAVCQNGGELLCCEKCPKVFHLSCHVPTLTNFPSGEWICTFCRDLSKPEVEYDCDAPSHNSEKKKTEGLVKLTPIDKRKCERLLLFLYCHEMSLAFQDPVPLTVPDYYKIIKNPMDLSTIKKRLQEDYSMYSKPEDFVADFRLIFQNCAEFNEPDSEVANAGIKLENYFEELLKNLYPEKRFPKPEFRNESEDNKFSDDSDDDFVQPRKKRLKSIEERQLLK

Chain of Mitogen-activated protein kinase 1 (Homo sapiens) (P28482 whole entry): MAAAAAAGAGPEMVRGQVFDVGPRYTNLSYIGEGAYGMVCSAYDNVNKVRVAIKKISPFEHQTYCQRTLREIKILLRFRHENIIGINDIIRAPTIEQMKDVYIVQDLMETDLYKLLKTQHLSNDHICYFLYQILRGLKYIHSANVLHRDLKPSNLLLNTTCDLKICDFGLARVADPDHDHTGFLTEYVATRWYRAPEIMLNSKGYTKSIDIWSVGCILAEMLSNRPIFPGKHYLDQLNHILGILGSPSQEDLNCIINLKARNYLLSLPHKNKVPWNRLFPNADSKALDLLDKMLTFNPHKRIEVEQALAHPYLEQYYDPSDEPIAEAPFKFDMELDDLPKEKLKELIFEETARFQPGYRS
Chain of Glycogen synthase kinase-3 beta (Homo sapiens) (P49841 whole entry, looked up): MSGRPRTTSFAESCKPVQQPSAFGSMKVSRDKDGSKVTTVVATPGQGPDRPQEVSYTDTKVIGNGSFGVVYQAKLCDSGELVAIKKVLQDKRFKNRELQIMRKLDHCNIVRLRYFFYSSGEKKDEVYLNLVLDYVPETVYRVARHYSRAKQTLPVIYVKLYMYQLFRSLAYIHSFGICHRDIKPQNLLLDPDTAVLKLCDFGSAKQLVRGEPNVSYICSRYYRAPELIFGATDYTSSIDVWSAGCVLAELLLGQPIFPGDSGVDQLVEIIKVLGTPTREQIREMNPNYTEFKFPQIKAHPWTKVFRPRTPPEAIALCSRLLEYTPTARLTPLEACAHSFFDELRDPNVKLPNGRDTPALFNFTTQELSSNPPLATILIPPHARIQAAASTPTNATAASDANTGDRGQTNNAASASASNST
Chain of Casein kinase I isoform delta (Homo sapiens) (P48730 whole entry, looked up, canonical isoform): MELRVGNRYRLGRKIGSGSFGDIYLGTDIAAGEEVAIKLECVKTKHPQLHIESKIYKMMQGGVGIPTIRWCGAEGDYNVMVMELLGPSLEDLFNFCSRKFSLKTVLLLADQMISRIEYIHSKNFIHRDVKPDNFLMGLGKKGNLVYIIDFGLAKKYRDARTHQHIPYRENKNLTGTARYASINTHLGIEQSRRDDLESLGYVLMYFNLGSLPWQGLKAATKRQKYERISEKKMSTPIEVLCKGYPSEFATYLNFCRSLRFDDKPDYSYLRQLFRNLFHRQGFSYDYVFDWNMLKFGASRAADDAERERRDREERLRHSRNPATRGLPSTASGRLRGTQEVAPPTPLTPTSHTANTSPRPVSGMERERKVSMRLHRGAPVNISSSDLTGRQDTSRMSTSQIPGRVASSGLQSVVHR
Chain of Tyrosine-protein kinase ABL1 (Homo sapiens) (P00519 whole entry): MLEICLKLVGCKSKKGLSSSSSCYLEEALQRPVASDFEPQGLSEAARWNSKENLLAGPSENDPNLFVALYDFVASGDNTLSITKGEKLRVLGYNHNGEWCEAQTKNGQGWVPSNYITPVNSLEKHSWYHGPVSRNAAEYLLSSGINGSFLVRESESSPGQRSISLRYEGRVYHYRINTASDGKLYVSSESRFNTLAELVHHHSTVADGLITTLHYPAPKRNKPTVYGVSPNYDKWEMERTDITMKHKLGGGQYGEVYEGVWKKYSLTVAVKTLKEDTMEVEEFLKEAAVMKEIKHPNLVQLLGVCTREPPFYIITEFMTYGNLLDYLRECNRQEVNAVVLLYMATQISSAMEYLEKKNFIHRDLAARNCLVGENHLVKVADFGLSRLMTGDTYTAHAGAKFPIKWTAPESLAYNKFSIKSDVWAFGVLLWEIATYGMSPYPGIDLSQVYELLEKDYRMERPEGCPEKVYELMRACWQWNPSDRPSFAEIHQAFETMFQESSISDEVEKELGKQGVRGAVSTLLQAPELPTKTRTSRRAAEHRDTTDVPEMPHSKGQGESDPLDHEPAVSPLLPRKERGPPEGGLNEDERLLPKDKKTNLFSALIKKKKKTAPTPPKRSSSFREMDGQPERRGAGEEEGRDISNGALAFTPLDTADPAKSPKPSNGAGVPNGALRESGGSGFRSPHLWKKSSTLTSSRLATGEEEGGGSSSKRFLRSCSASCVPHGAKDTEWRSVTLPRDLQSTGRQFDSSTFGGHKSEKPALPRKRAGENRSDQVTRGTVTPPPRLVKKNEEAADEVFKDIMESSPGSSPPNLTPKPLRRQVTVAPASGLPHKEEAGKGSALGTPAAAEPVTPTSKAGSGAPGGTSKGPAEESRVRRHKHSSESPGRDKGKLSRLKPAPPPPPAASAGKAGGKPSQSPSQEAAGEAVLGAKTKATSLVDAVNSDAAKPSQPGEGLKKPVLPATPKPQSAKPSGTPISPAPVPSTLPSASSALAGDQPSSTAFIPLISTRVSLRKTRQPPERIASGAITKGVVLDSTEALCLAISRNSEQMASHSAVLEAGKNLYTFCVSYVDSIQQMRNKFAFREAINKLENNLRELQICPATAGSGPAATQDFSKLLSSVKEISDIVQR

Row | SMILES | ΔTm [1] | ΔTm [2] | ΔTm [3] | ΔTm [4] | ΔTm [5] | ΔTm [6] | ΔTm [7] | ΔTm [8]
1 | CS(=O)(=O)Nc1ccc2oc3c(OC(F)F)ccc(C(=O)Nc4c(Cl)cncc4Cl)c3c2c1 | 0.6 °C | -1.02 °C | -0.16 °C | -1.11 °C | -0.39 °C | 0.24 °C | -1.56 °C | 0.09 °C
2 | Nc1nc(C(F)(F)F)nc2c1nnn2C[C@H]1CN(Cc2nccs2)CCO1 | 0.2 °C | -2.15 °C | 0.32 °C | -0.15 °C | -0.98 °C | 0.32 °C | -1.21 °C | 0.71 °C
3 | Cc1noc2c1-c1ccccc1C(c1ccc(Cl)cc1)=N[C@H]2CC(N)=O | 0.53 °C | 8.17 °C | 0.94 °C | 0.05 °C | -0.25 °C | 0.12 °C | -2.42 °C | -0.29 °C
4 | Cn1ncc2c(-c3c(-c4ccc(F)cn4)nn4c3COC(C)(C)C4)ccnc21 | 0.22 °C | 0.28 °C | -0.29 °C | 1.41 °C | -0.58 °C | 0.32 °C | -1.67 °C | -1.33 °C
5 | O=C(O)Cn1nnc(-c2ccc(CN(CCCCOc3ccc(CN4CCCC4)cc3)CCc3ccccc3)cc2)n1 | 0.12 °C | -3.23 °C | -1.15 °C | 0.14 °C | -0.71 °C | -0.45 °C | -2.88 °C | -1.13 °C
6 | CC(=O)N1CCC(Nc2cc(C(=O)NC[C@H](O)CN3CCc4ccccc4C3)ncn2)CC1 | 0.44 °C | -0.33 °C | 0.19 °C | 0.07 °C | 0.18 °C | 0.06 °C | -0.79 °C | -0.38 °C
7 | COc1cc([C@@H]2Oc3c(O)cc([C@H]4Oc5cc(O)cc(O)c5C(=O)[C@@H]4O)cc3[C@H]2CO)ccc1O | 0.61 °C | -1.83 °C | 0.16 °C | 0.36 °C | 3.53 °C | 0.13 °C | -1.74 °C | 1.87 °C
8 | N#Cc1cccnc1N1CCN(C(=O)c2cccc(Cc3n[nH]c(=O)c4ccccc34)c2)CC1 | 0.57 °C | -2.92 °C | 0.15 °C | 0.14 °C | -0.23 °C | 0.24 °C | -2.06 °C | -0.96 °C
9 | O=c1cc(-c2ccc(O)cc2)oc2c(CN3CCN(Cc4cccs4)CC3)c(O)cc(O)c12 | 2.39 °C | -1.3 °C | 1.5 °C | -0.79 °C | 2.99 °C | -1.64 °C | 3.95 °C | 2.2 °C
10 | CC(=O)N[C@H](C(=O)N[C@@H](CC(=O)O)C(=O)N[C@H](C(=O)N[C@@H](C)C(=O)N[C@H](C=O)CC(=O)O)C(C)C)C(C)C (Ac-VDVAD-aldehyde) | 0.62 °C | -2.7 °C | -0.17 °C | -0.1 °C | 0.07 °C | 0 °C | -1.39 °C | -0.67 °C
11 | CCOC(=O)Oc1c(OC)cc(C(=O)O[C@H]2C[C@H]3CN4CCc5c([nH]c6cc(OC)ccc56)[C@@H]4C[C@H]3[C@@H](C(=O)OC)[C@@H]2OC)cc1OC | 0.54 °C | -2.32 °C | 0.27 °C | -0.84 °C | -0.14 °C | -0.02 °C | -2.27 °C | 0.01 °C
12 | CN(C)CC(c1ccc(O)cc1)C1(O)CCCCC1 (stereo unspecified) | 0.19 °C | -2.16 °C | 0.04 °C | -0.35 °C | -1.41 °C | 0.1 °C | -1.27 °C | 0.3 °C
13 | NS(=O)(=O)OC[C@H]1C[C@@H](Nc2ccnc3cc(-c4cccc(SC(F)(F)F)c4)nn23)[C@H](O)[C@@H]1O | 1.49 °C | 1.04 °C | 0.04 °C | 0.4 °C | -1.24 °C | 0.75 °C | -1.12 °C | 1.39 °C
14 | CC(C)N(CCCNC(=O)Nc1ccc(C(C)(C)C)cc1)C[C@H]1O[C@@H](n2ccc3c(N)ncnc32)[C@H](O)[C@@H]1O | 0.45 °C | -1.62 °C | 0.52 °C | 0.47 °C | -0.31 °C | 0.01 °C | 0.01 °C | -1.18 °C
15 | CNC(=O)c1cnc(N2CCC[C@H](N)C2)nc1Nc1cc(C(C)C)nc(C(C)C)c1 | 0.5 °C | -1.65 °C | 0.07 °C | 1.75 °C | -0.33 °C | 0.06 °C | -0.12 °C | -1 °C
16 | O=C(O)c1cccc(-c2ccc(-c3cn(C(=O)N4CCCCC4Cc4ccccc4)nn3)cc2)c1 (stereo unspecified) | -0.1 °C | -2.23 °C | -0.87 °C | -4.82 °C | -4.03 °C | 0.56 °C | -3.62 °C | -0.34 °C
17 | O=C(Cc1ccccc1)c1cc(O)c(O)c([N+](=O)[O-])c1 | 0.39 °C | -1.83 °C | 0.33 °C | -0.3 °C | -0.88 °C | 0.35 °C | 0 °C | 1.83 °C
18 | COc1ccc(-c2c(-c3ccc(C#N)c(F)c3)nc(N3CCC(N)CC3)n(C)c2=O)cc1F | 0.65 °C | -3.53 °C | 0 °C | 0 °C | -0.33 °C | 0.2 °C | -2.24 °C | -0.36 °C
19 | Fc1ccc(CNc2ncnc3ccc(F)cc23)cc1 | 1.11 °C | -2.88 °C | 0.04 °C | 0.46 °C | 0.18 °C | 0.19 °C | -1.03 °C | -0.4 °C
20 | COc1ccc(-n2c(SCCCN3C(=O)c4cccc5cccc(c45)C3=O)nnc2-c2ccncc2)cc1 | 0.68 °C | -3.3 °C | -0.02 °C | 0.26 °C | -0.45 °C | 0.07 °C | -1.38 °C | 0.1 °C
21 | O=S(=O)(CSc1nnc(Br)n1Cc1ccc(Br)c2ccccc12)Nc1cccnc1 | 0.41 °C | -4.11 °C | -0.15 °C | -0.32 °C | -0.3 °C | 0.05 °C | -1.41 °C | -0.15 °C
22 | CC(C)C(=O)SCCCCCCC(=O)Nc1nc(-c2ccccc2)cs1 | 0.63 °C | -1.46 °C | 0.18 °C | 0.04 °C | 1.11 °C | -0.16 °C | -0.57 °C | -0.48 °C
